Sampled rows, rich in hits. Any-hit rate of the full collection: about 3.4%.
FBW7 act: human FBW7 E3 ligase activation, primary screen | 650,000 tested, 0.13% active | AlphaScreen FBW7–phospho-cyclin E peptide binding, activator screen | AID 1259310 | normalized activity (activation), % at 26.1 µM; in the data active = normalized activity above about 1.9%;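 note: purified mutant Fbw7 with reduced substrate affinity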
Target sequence (Q969H0 whole entry, looked up): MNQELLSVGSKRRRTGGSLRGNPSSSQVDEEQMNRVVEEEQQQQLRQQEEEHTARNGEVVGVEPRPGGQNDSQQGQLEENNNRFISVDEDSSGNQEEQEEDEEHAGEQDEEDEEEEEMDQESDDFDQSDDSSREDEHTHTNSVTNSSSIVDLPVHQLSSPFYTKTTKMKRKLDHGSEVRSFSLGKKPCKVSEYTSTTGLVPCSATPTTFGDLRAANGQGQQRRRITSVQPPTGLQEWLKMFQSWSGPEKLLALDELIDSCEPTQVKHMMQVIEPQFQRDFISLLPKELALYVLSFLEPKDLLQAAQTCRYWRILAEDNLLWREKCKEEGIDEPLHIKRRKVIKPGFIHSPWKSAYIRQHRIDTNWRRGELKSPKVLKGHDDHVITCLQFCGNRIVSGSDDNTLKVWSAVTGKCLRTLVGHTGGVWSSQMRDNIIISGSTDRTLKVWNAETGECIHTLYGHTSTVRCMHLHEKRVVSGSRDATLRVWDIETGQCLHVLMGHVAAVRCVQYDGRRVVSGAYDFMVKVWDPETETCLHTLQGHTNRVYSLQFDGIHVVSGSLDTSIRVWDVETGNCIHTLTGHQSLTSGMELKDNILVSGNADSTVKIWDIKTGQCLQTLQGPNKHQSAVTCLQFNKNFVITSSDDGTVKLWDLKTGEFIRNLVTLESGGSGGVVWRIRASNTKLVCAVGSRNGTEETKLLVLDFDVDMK
MITF inh: human MITF inhibition, primary screen; 650,000 tested, 0.91% active; inhibition, % at 2.6 µM; AlphaScreen MITF homodimerization, bead proximity signal; in the data active = inhibition above about 50%;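 note: 0% = vehicle wells with protein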
GPR151 ag: human GPR151 activation | activation, % at 11.2 µM | Q8TDV0 | 650,000 tested, 1% active | PathHunter beta-arrestin GPR151 cells, luminescence; in the data active = activation above about 4.9%;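 note: 0% = median of compound wells and 100% = cells with positive control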
TEAD-YAP block: TEAD-YAP interaction inhibition. HEK-TIYL cells, TEAD-Gal4/YAP UAS-luciferase luminescence. inhibition, % at 9.12 µM. 640,000 tested, 1.4% active. AID 1259422; in the data active = inhibition above about 32%;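 note: 0% = median of test compound wells and 100% = reference inhibitor wells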
GPR151 confirm: confirmation of human GPR151 activators; GPR151 PathHunter beta-arrestin cells, luminescence, 90 min; % of EA-reagent control over plate median; shares compounds with GPR151 ag; 6,700 tested, under 10 active; activation, % at 11.2 µM;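 active = mean percent activation across replicates above the confirmation screen cutoff of 4.91%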
GPR119 ag: activates human GPR119 in a GPR151 counter-screen; GPR119 PathHunter beta-arrestin cells, luminescence, 90 min; 0 = compound-well median, 100 = enzyme-acceptor control; 6,700 tested, 0.3% active; activation, % at 11.2 µM; shares compounds with GPR151 ag;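 active = mean percent activation in the counterscreen above 29.09%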;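 note: counterscreen on off-target GPR119 to flag nonselective hits from the GPR151 activator screen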
The depositor's hits bear a star; ! = not confirmed by another sample.

How did O/N=C/c1cn(-c2ccccc2)nc1-c1ccc(F)cc1 do in these assays?
FBW7 act: 1; MITF inh: 19; GPR151 ag: 6.0*; TEAD-YAP block: -5; GPR151 confirm: -1; GPR119 ag: -15

What do the screens show for `CCOc1ccc(NC(=O)CSc2nc(C)c(C)n2-c2ccccc2)cc1`?
FBW7 act: 0; MITF inh: 28; GPR151 ag: -1; TEAD-YAP block: 11

How did OCc1ccc(-c2cnn3c(NCCc4cccnc4)ccnc23)cc1 do in these assays?
FBW7 act: 1; MITF inh: 12; GPR151 ag: 0; TEAD-YAP block: -5

How did O=C(OCCN1CCOCC1)c1cccc(Br)c1 do in these assays?
FBW7 act: 0; MITF inh: -3; GPR151 ag: 8.3*; TEAD-YAP block: -28; GPR151 confirm: -1; GPR119 ag: -12

How did COc1ccc(NC(=O)C2C3NC(=S)NC2(C)Oc2c(OC)cccc23)cc1 (centres undefined) do in these assays?
FBW7 act: 0; MITF inh: 25; GPR151 ag: -1; TEAD-YAP block: 17

How did O=C(NCc1ccccc1)c1cnc2cc(-c3cn[nH]c3)ccn12 do in these assays?
FBW7 act: 0; MITF inh: 1; GPR151 ag: 6.2*; TEAD-YAP block: -10; GPR151 confirm: 0; GPR119 ag: 12

What do the screens show for `CNCCOc1cc(-c2cn[nH]c2)ccc1NC(=O)C1COc2ccc(F)cc2C1` (centres undefined)?
FBW7 act: 0; MITF inh: 6; GPR151 ag: -1; TEAD-YAP block: 3

What do the screens show for `COc1ccccc1CN[C@H]1C[C@H]2C(=O)N[C@@H](CO)C(=O)N2C1`?
FBW7 act: 1; MITF inh: 11; GPR151 ag: 5.2*; TEAD-YAP block: 2; GPR151 confirm: 1; GPR119 ag: 15

How did O=C(Nc1cccc(-c2nc3ccccc3s2)c1)c1ccccc1 do in these assays?
FBW7 act: 0; MITF inh: 13; GPR151 ag: 2; TEAD-YAP block: 3

What do the screens show for `CCOC(=O)c1[nH]c(C)c(C(=O)Nc2ccc(Br)cc2F)c1C`?
FBW7 act: 0; MITF inh: -1; GPR151 ag: -1; TEAD-YAP block: -6

What do the screens show for `Ic1ccc(-c2cn3c(n2)sc2ccccc23)cc1`?
FBW7 act: 1; MITF inh: 14; GPR151 ag: 1; TEAD-YAP block: -38

What do the screens show for `CC(C)c1ccc2oc(-c3ccc(Cl)c(NC(=O)COc4ccc(Cl)cc4)c3)nc2c1`?
FBW7 act: 0; MITF inh: -7; GPR151 ag: 0; TEAD-YAP block: -6

Results for Cc1nc2c(nnn2Cc2ccccc2)c(=O)n1C ?
FBW7 act: 0; MITF inh: 9; GPR151 ag: -1; TEAD-YAP block: 6

Results for Cc1cc(C)n2nc(NCc3ccccc3Cl)nc2n1 ?
FBW7 act: 0; MITF inh: 15; GPR151 ag: 5.1*; TEAD-YAP block: -20; GPR151 confirm: 1; GPR119 ag: 5

Results for CCOc1ccc(C(=O)NC2CC(C)(C)NC(C)(C)C2)cc1OCC ?
FBW7 act: 0; MITF inh: 12; GPR151 ag: 12*; TEAD-YAP block: 11; GPR151 confirm: -1; GPR119 ag: -10

What do the screens show for `CCOc1cc(-c2noc(CCC(=O)NC)n2)cc(Br)c1OC`?
FBW7 act: 0; MITF inh: -17; GPR151 ag: 6.6*; TEAD-YAP block: 6; GPR151 confirm: 0; GPR119 ag: 8

What do the screens show for `CC(C)=CCCC(C)CN1CCc2nnc(CNC(=O)c3ccccn3)n2CC1` (centres undefined)?
FBW7 act: 0; MITF inh: 8; GPR151 ag: 6.8*; TEAD-YAP block: 2; GPR151 confirm: 1; GPR119 ag: 8

Results for COc1ccccc1OCCN1CCN(c2ccccc2)CC1 ?
FBW7 act: 0; MITF inh: -1; GPR151 ag: 0; TEAD-YAP block: 14

What do the screens show for `CCOc1ccccc1CN1CCN(C2CCN(c3ccccc3F)CC2)CC1CCO` (centres undefined)?
FBW7 act: 0; MITF inh: -12; GPR151 ag: 11*; TEAD-YAP block: -6; GPR151 confirm: 1; GPR119 ag: 14

Results for COc1ccc(NC(=O)C2CCC(Cn3c(=S)[nH]c4ccccc4c3=O)CC2)cc1 (centres undefined) ?
FBW7 act: 0; MITF inh: -6; GPR151 ag: 7.0*; TEAD-YAP block: -11; GPR151 confirm: 0; GPR119 ag: -11

Results for CCN(CC)CCNC(=O)Cn1c(C)nc2ccccc21 ?
FBW7 act: 0; MITF inh: 13; GPR151 ag: 1; TEAD-YAP block: -6

What do the screens show for `CC(=O)Nc1ncc(Cc2ccccc2F)s1`?
FBW7 act: 0; MITF inh: 10; GPR151 ag: 0; TEAD-YAP block: 0

What do the screens show for `COc1cc(NC(=O)c2ccc(F)cc2)c(OC)cc1NC(=O)CC(C)C`?
FBW7 act: 0; MITF inh: 21; GPR151 ag: 0; TEAD-YAP block: -8

Results for CCOC(=O)C(=CNC12CC3CC(CC(C3)C1)C2)C(=O)OCC ?
FBW7 act: 0; MITF inh: 4; GPR151 ag: 0; TEAD-YAP block: 12

Results for CC1=NN(c2ccc(Br)cc2)C(=O)/C1=C/c1ccc(C)s1 ?
FBW7 act: 0; MITF inh: -2; GPR151 ag: 7.5*; TEAD-YAP block: 3; GPR151 confirm: 1; GPR119 ag: 2

How did C=CCn1c(N)cc(=O)nc1SCC(=O)OC1CC2CCC1(C)C2(C)C (centres undefined) do in these assays?
FBW7 act: 0; MITF inh: 8; GPR151 ag: 0; TEAD-YAP block: -2

Results for O=C(c1cccs1)N1CCC[C@@H]([C@@H](O)c2ccc(F)cc2)C1 ?
FBW7 act: 0; MITF inh: 10; GPR151 ag: -1; TEAD-YAP block: -4

Results for CCN(CC)c1nc(NCc2cccc(C(F)(F)F)c2)nc(NCc2ccc3c(c2)OCO3)n1 ?
FBW7 act: 0; MITF inh: 7; GPR151 ag: 6.4*; TEAD-YAP block: -6; GPR151 confirm: 0; GPR119 ag: -10

What do the screens show for `Cc1ccc(Cc2cnc(NC(=O)CCCOc3ccc(Cl)cc3)s2)cc1`?
FBW7 act: 0; MITF inh: 11; GPR151 ag: 0; TEAD-YAP block: 7

What do the screens show for `Cc1nc(Nc2nc(-c3ccccc3)cc(=O)[nH]2)nc2ccccc12`?
FBW7 act: 0; MITF inh: 4; GPR151 ag: 0; TEAD-YAP block: 7

Results for NNC(=O)/C(=C\c1cccc([N+](=O)[O-])c1)NC(=O)c1ccccc1 ?
FBW7 act: 0; MITF inh: -6; GPR151 ag: 0; TEAD-YAP block: -3

What do the screens show for `CC1(C)C(=O)OC(c2ccc(Br)cc2)C2(CCCCC2)C1=O` (centres undefined)?
FBW7 act: 0; MITF inh: 13; GPR151 ag: -1; TEAD-YAP block: 2

Assay outcomes deposited in PubChem by The Scripps Research Institute Molecular Screening Center.
